Measured values reported in PubChem BioAssay AID651718 (The Scripps Research Institute Molecular Screening Center, 2012).
About 2,700 (0.75%) of roughly 360,000 compounds were called active. Many of the other results were omitted from the sample, so actives are more common in it than they were. A number with no mark means an inactive call. No stated cut-off is given here; in the data, active means inhibition above about 4.5%; inactive means the rest.

system: Methionine sulfoxide reductase A (Bos taurus); test: bovine MsrA enzyme inhibitors, primary screen, biochemical, absorbance, HTS (AID 651718); conditions: purified bovine MsrA, absorbance read-out; at 15.5 µM; hits give high values;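 further: 0% = vehicle wells with enzyme and 100% = reference inhibitor wells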

| SMILES | inhibition |
| --- | --- |
| CSc1nc(N(C)NC(=O)c2cccc(C)c2)c2ccccc2n1 | 0.74% |
| Cc1c(C(=O)NNC(=O)c2ccncc2)oc2ccccc12 | 0.46% |
| CC(Oc1ccccc1[N+](=O)[O-])C(=O)N/N=C/c1ccoc1 (stereo unspecified) | 1.1% |
| Cc1ccc(C(=O)Nc2ccccc2-c2ccccc2)cc1S(=O)(=O)Nc1ccccc1 | 4.76% (active) |
| O=C(c1ccc(Cn2cc([N+](=O)[O-])cn2)o1)N1CCCC1 | 0.09% |
| O=C(O)CC1S/C(=N\N=C/c2ccccc2O)N(c2ccc(O)cc2)C1=O (stereo unspecified) | 4.57% (active) |
| Cc1cc(C(=O)N/N=C/c2ccc(O)c([N+](=O)[O-])c2)c(C)n1-c1ccc(F)cc1 | 4.88% (active) |
| CSc1ccc(/C=C/C(=O)NC23CC4CC(CC(C4)C2)C3)cc1 | 3.33% |
| Nc1ncnc2c1ncn2[C@@H]1O[C@H](C(=O)N[C@@H](CCc2ccccc2)C(=O)NCC(=O)N2CCOCC2)[C@@H](O)[C@H]1O | -0.08% |
| CCOC(=O)C(C)n1cnc2scc(-c3ccc(C)c(C)c3)c2c1=O (stereo unspecified) | 8.45% (active) |
| CC(=O)c1ccccc1OCc1ccc(C(=O)c2ccccc2)cc1 | 0.66% |
| COc1ccc(S(=O)(=O)NC(C)c2ccccc2)cc1C(=O)N1CCCCC1 (stereo unspecified) | 0.8% |
| O=C(O)c1ccc(N/N=C/c2ccc3ncccc3c2)cc1 | 5.15% (active) |
| Cc1nc2nc(SCC(=O)Nc3cccc(F)c3)[nH]c2cc1Br | -0.88% |
| CN(C)c1ccc(/C=N/NC(=O)c2ccc(Cn3cc(Br)cn3)o2)cc1 | 4.19% |
| CCCOc1cccc(C(=O)NCCCNC(=O)c2cccnc2)c1 | -0.09% |
| CCOC(=O)c1c(C(C#N)C#N)cc(C)nc1C | 5.28% (active) |
| Nc1nnnn1/N=C/c1cccc(Br)c1 | 0.5% |
| Clc1cccc(-c2nc3nc4ccccc4nc3n2Cc2ccco2)c1 | 4.87% (active) |
| Cc1ccc(N2C(=O)CN=C2Nc2nc(C)cc(C)n2)cc1 | 6.56% (active) |
| Cc1cccc2cc(C#N)c(N3CCCC3)nc12 | 7.71% (active) |
| COc1ccccc1C(=O)N1O[C@]23C=C[C@]14C[C@@H](O)CC[C@]4(C)C2CC[C@]1(C)[C@@H]([C@H](C)/C=C/[C@H](C)C(C)C)CC[C@H]13 (stereo partly specified) | -0.78% |
| COc1ccc(CNS(=O)(=O)c2cc(Br)ccc2Br)cc1 | 0.62% |

| SMILES | inhibition |
| --- | --- |
| Nc1nc2c(ncn2[C@@H]2O[C@H](C(=O)N[C@H](Cc3ccccc3)C(=O)NCC3CCCCC3)[C@@H](O)[C@H]2O)c(=O)[nH]1 | 0.66% |
| Cc1c(-c2ccccc2)cn2c1-c1ccc(C)n1CC2 | 2.59% |
| OC(CCl)CCl | -0.37% |
| O=C(Cc1ccccc1)Nc1cccc(C(=O)N/N=C/c2ccco2)c1 | 2.33% |
| Cn1nnnc1SCC(=O)Nc1sccc1C(N)=O | 0.13% |
| Cc1ccc(C)c(N2C(=O)CS/C2=N\NC(=O)c2ccccc2Cl)c1 | 0.65% |
| CCOc1cc(/C=N/NC(=O)c2cccc(S(=O)(=O)N3CCOCC3)c2)ccc1OCC(=O)N(C)C | 4.25% |
| COc1cccc(-c2cc(CNC(=O)[C@@H](Cc3ccccc3)NC(=O)[C@H]3O[C@@H](n4cnc(C(N)=O)n4)[C@H](O)[C@@H]3O)no2)c1 | -0.49% |
| CCN1C(=O)N[C@@H]2C[C@H](C(=O)N3CCCC3)[C@H](C)[C@H](c3ccccc3)C[C@@H]21 | -0.32% |
| O=C(Cn1nnc(-c2ccccc2)n1)N/N=C/c1ccc(-c2ccc(Cl)cc2)o1 | 1.47% |
| CC[C@H](NC(=O)[C@H](Cc1ccccc1)NC(=O)[C@H]1O[C@@H](n2cnc3c(=O)[nH]c(N)nc32)[C@H](O)[C@@H]1O)c1ccccc1 | 0.98% |
| COc1ccc(SSc2ccc(OC)cc2C(=O)O)c(C(=O)O)c1 | 3.29% |
| CCN(CC)CCn1c(N)c(S(=O)(=O)c2ccccc2)c2nc3ccccc3nc21 | 0.85% |
| COc1ccc(NC(=O)N(C)C[C@@H]2OCCCC[C@@H](C)Oc3ccc(NC(=O)NC4CCCCC4)cc3C(=O)N([C@H](C)CO)C[C@@H]2C)cc1 | -0.24% |
| O=C(C(=O)N1CCC(CNS(=O)(=O)Cc2ccccc2)CC1)c1cc2ccccc2o1 | 1.99% |
| CC(C)Cc1oc(C(=O)O)cc1CN | -1.34% |
| CCc1nnc(NC(=O)[C@@H](NC(=O)c2cccc(C)c2)C(C)C)s1 | 0.82% |
| Cc1ccc(C(=O)Nc2c(C#N)c(C)c(C)n2Cc2ccccc2)cc1 | -0.41% |
| C=CCOCCN(C)C1=NS(=O)(=O)c2ccccc21 | 0.32% |
| COc1ccc(/C=C/C(=O)NC(=S)N2CCCC(C(N)=O)C2)cc1 (stereo unspecified) | 5.75% (active) |
| CCOC(=O)c1ccc(NNC(C)=O)c([N+](=O)[O-])c1 | -0.39% |
| CCCCC1S/C(=N/N=C/c2cccs2)NC1=O (stereo unspecified) | 0.75% |
| COc1cccc(CNC(=O)[C@H]2CCCN2C(=O)[C@H]2CCCN2C(=O)C2CCCCC2)c1 | -0.24% |

| SMILES | inhibition |
| --- | --- |
| O=C(N/N=C/c1ccc(O)c(O)c1)C1c2ccccc2Oc2ccccc21 | 0.85% |
| Cc1cc(C)c(S(=O)(=O)NCCCN2CCOCC2)cc1Br | -0.29% |
| CC(=O)Nc1ccc2c3c(ccc([N+](=O)[O-])c13)CC2 | 0.76% |
| O=C(N[C@H](Cc1ccccc1)C(=O)N1CCCN(Cc2cccs2)CC1)[C@H]1O[C@@H](n2ccc(=O)[nH]c2=O)[C@H](O)[C@@H]1O | 0.08% |
| COc1ccc(CCNC(=O)c2ccccc2-c2ccccc2C(=O)O)cc1OC | -1.11% |
| Cc1ccc(-c2ccc(/C=C(\C#N)C(N)=S)o2)c([N+](=O)[O-])c1 | 10.9% (active) |
| CCOc1cc(/C=N/NC(=O)c2c(C)nc3ccc(Cl)cn23)ccc1O | 6.4% (active) |
| COC(=O)[C@]12C[C@H](CC(=O)N3CCN(C(=O)C4CC4)CC3)C(=O)N(Cc3ccc4c(c3)OCO4)C1=C[C@H](C(C)(C)C)O[C@@H]2C | -0.48% |
| COC(=O)C1=C(C)N(Cc2ccccc2C(F)(F)F)C(=NCc2ccc(OC)cc2)NC1c1cccc(C(F)(F)F)c1 (stereo unspecified) | -3.43% |
| COc1cccc(CNC(=O)[C@H]2CCCN2C(=O)[C@H]2CCCN2C(=O)c2cc(F)cc(F)c2)c1 | 0.79% |
| COc1cc(Cl)c(S(=O)(=O)n2cnc(C)c2)cc1Cl | 0.89% |
| C=CCNC(=S)N/N=C/c1ccc(C)s1 | 4.91% (active) |
| O=S1(=O)N=C(N(CCO)/N=C/c2ccccc2F)c2ccccc21 | 5.01% (active) |
| O=C(N/N=C\c1ccc(-c2ccc(Cl)c(Cl)c2)o1)C(=O)N1CCCC1 | -0.58% |
| COc1ccccc1CCn1cnc(-c2ccccc2)c1C(C)C | 0% |
| COc1cc(/C=N/NC(=S)Nc2cccnc2)cc(OC)c1O | 4.5% |
| CC(C)OCCCNC(=S)N1CCC(C(=O)c2ccc3c(c2)OCCO3)CC1 | -0.4% |
| C[C@H]1[C@H](c2ccccc2)Oc2cc(Br)ccc2S(=O)(=O)N1Cc1cccc(F)c1 | -0.62% |
| COc1ccc(C(=O)NNC(=O)c2cnccn2)cc1[N+](=O)[O-] | 3.54% |
| Cc1ccc(Cl)cc1-c1ccc(/C=N/n2cnnc2)o1 | 4.94% (active) |
| Cc1ccc(C(=O)N/C(=C\c2cn(C)c3ccccc23)C(=O)N2CCN(C)CC2)cc1 | 3.12% |
| Nc1nnnn1/N=C/c1cccs1 | 0.3% |
| CCc1nc2ccc(C(=O)N3CCN(c4cccc(Cl)c4)CC3)cc2nc1CC | 0.35% |

| SMILES | inhibition |
| --- | --- |
| Cc1ccc(S(=O)(=O)Nc2nc(C)cc(N/N=C/c3ccc(O)cc3)n2)cc1 | 9.28% (active) |
| O=C(O)c1ccccc1NC(=S)NC(NC(=O)c1ccccc1[N+](=O)[O-])C(Cl)(Cl)Cl (stereo unspecified) | 0.38% |
| COC(=O)CN1C(=O)C(O)=C(C(C)=O)C1c1ccc([N+](=O)[O-])cc1 (stereo unspecified) | 4.6% (active) |
| CN(Cc1ccccc1)C(=O)c1ccc(NC2=NC3CS(=O)(=O)CC3S2)cc1 (stereo unspecified) | 1.72% |
| O=C1N/C(=N\N=C\c2ccco2)SC1Cc1ccc(F)cc1 (stereo unspecified) | 2.66% |
| COc1cc(C2CC(=O)N3CN(Cc4ccccc4)CSC3=C2C#N)ccc1OCc1ccccc1 (stereo unspecified) | 0.9% |
| Cc1c(C=O)c2ccccn2c1C(=O)c1ccncc1 | 4.76% (active) |
| COC(=O)Cn1cnc2scc(-c3ccc(C)c(C)c3)c2c1=O | 4.6% (active) |
| CC1(C)C/C(=N/Nc2ccc([N+](=O)[O-])cc2[N+](=O)[O-])C(C)(C)O1 | -0.53% |
| COC(=O)Cc1nnn2c1[C@H](C)[C@H](c1ccccc1Br)OCC2 | 0.32% |
| CCOc1cc(/C=N/NC(=O)c2ccncc2)cc(Br)c1O | 2.43% |
| CC(=NNC(=O)c1ccc2nc[nH]c2c1)c1ccc(Br)cc1 | -0.04% |
| COc1ccc(/C=C(\C#N)C(=O)ONC2=NCCCCC2)cc1 | 1.44% |
| CC1CCCN(c2cccc3c2S(=O)(=O)N(Cc2ccc(F)cc2)[C@@H](C)[C@H](c2ccccc2)O3)C1 (stereo partly specified) | 0.93% |
| COc1ccc(N2C(=O)C3C(C2=O)C(C(=O)c2ccccc2)N2CCCC32)cc1 (stereo unspecified) | 1.03% |
| COCc1cc(N2CCN(C(=O)OC(C)(C)C)C[C@@H]2C)ccc1N1CCN(Cc2ccccc2)[C@H](C)C1 | -0.33% |
| COc1ccc(CN2CCC(C)(Oc3cccc(F)c3)C2)c2ccccc12 (stereo unspecified) | 0.31% |
| COc1ccc(C2=NS(=O)(=O)N(C)C(C(=O)N3CCCCC3)=C2)cc1 | 5.54% (active) |
| O=c1[nH]c2ccc(S(=O)(=O)N3CCCC3)cc2[nH]1 | -0.78% |
| COC(=O)[C@]12C[C@H](CC(=O)NCCCCc3ccccc3)C(=O)N(Cc3ccc4c(c3)OCO4)C1=C[C@H](C(C)(C)C)O[C@@H]2C | 1.75% |
| CCOC(=O)N1CCN(C(=O)C[C@H]2C[C@@]3(C(=O)OC)C(=C[C@H](C4CCCC4)O[C@@H]3C)N(Cc3ccccc3)C2=O)CC1 | -0.08% |
| Cc1ccc2nc(CN(C)C(=O)[C@@H](Cc3ccccc3)NC(=O)[C@H]3O[C@@H](n4ccc(=O)[nH]c4=O)[C@H](O)[C@@H]3O)[nH]c2c1 | 0.5% |
